Source: PubChem (National Center for Advancing Translational Sciences (NCATS))
HT1080NT lethal: qHTS for induction of synthetic lethality in tumor cells producing 2HG: qHTS for the HT-1080-NT fibrosarcoma cell line | HT-1080-NT fibrosarcoma viability, CellTiter-Glo ATP luminescence, 48 h | Potency, µM (titrated, usually from 46.1 µM), for the others: top-dose activity, negative = less viability, actives largely listed as cytotoxic | actives 1.6% (n = 360,000);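 also: NT is the 2HG producing partner of a matched IDH1 knockdown line; potency is read from the fitted curve at half-maximal effect; 0% = DMSO-treated cells and -100% = media-only wells without cells; nearly all actives have a fitted effect of over 55% in size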
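750 cells/well, RPMI + 5% FBS; 2 h settle, compound pin-transfer, 48 h at 37 degrees C. CellTiter-Glo 10 min RT, luminescence. Normalized to DMSO and media-only wells.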
HT1080 IDH1KD tx: qHTS for induction of synthetic lethality in tumor cells producing 2HG: qHTS for the HT-1080-IDH1KD cell line. HT-1080 IDH1 knockdown viability, ATP luminescence, 48 h. Potency, µM (series often up to 46.1 µM), inactives show at the top dose activity, negative = toxicity, usual class: cytotoxic. actives 2% (n = 360,000);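 also: potency is read from the fitted curve at half-maximal effect; 0% = DMSO wells and -100% = cell-free medium wells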
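Knockdown cells (IDH1KD HT-1080) received compounds 2 h after plating at 750 cells/well and were kept 48 h at 37 °C in 5% FBS RPMI. A CellTiter-Glo luminescence read gave % activity for curve fitting.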
IL1B secr inh: qHTS for Inhibitors of Inflammasome Signaling: IL-1-beta AlphaLISA Primary Screen. THP-1 LPS/ATP IL-1B secretion, AlphaLISA, 16 h; stronger effect = lower value. AID 743279, 2014. activity change, % at 57.5 µM. actives 4.7% (n = 360,000); in the data active = activity change below about -50%; inconclusive = mostly about -30% to -49%
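Secreted IL-1B measured by AlphaLISA bead assay after 16 h compound exposure of THP-1 cells; compounds (final up to 57.5 uM) added 1 h before LPS (250 ng/mL) and ATP (1.25 mM) stimulation; lower signal means less secretion.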
ELG1 repair inh: qHTS screen for small molecules that inhibit ELG1-dependent DNA repair in human embryonic kidney (HEK293T) cells expressing luciferase-tagged ELG1 | HEK293T ELG1-luciferase reporter, luminescence, 16 h; DNA damage induced by 5-fluorouridine | Potency, µM (doses to about 46.1 µM), for the others: at the highest dose activity change, negative = inhibition, usual class: inhibitors | actives 2.3% (n = 330,000) | AID 504467, 2011; also: potency is read from the fitted curve at half-maximal effect; nearly all actives have a fitted effect of over 55% in size
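HEK293T cells expressing luciferase-tagged ELG1 (2,000/well) received 5-Fluorouridine plus compound or DMSO for 16 hr at 37 °C. Luciferase was read by ONE-Glo luminescence after 30 min at room temperature.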
TDP1 cell noCPT: qHTS for Inhibitors of human tyrosyl-DNA phosphodiesterase 1 (TDP1): qHTS in cells in absence of CPT; AID 686978, 2013; DT40 Tdp1-/- hTDP1 cells, no CPT, ATP luminescence, 48 h; actives 15% (n = 420,000); Potency, µM (top dose mostly 46.2 µM), inactives show at the top dose activity change, negative = growth inhibition, usual class: inhibitors; also: potency is read from the fitted curve at half-maximal effect; nearly all actives have a fitted effect of over 55% in size
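Growth kinetics read by CellTiter-Glo luminescence after ≥48 hr at 37 °C. Cells: DT40 Tdp1-/- stably carrying human TDP1, 400 per well, compound exposure in the absence of CPT (DMSO vehicle).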
TDP1 cell CPT: qHTS for Inhibitors of human tyrosyl-DNA phosphodiesterase 1 (TDP1): qHTS in cells in presence of CPT; chicken DT40 Tdp1-/-;hTDP1 cells + 20 nM CPT, ATP luminescence, 48 h; Potency, µM (highest dose often 46.2 µM), inactives show at the top dose activity change, negative = growth inhibition, most hits filed as inhibitors; actives 12% (n = 420,000); also: potency is read from the fitted curve at half-maximal effect; nearly all actives have a fitted effect of over 55% in size
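Chicken DT40 Tdp1-/- cells complemented with human TDP1, 400 cells/well, exposed to compounds plus 20 nM camptothecin for at least 48 h at 37 C; viability read as ATP content by CellTiter-Glo luminescence.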
Numbers without * were called inactive; ? = inconclusive; nt = not tested or not shown; [ ] = dose if it differs, or a comment. Most compounds without a hit are left out; they make up all but 19% or so of the library. Unless noted, calls follow the shape of the dose curve; as a rule, active = well fitted curve in the direction sought with a large enough effect; inconclusive = small, poorly fitted or top-dose-only effect, or another doubt; inactive = no such curve, though single readings can be large; an effect the other way counts as inactive or inconclusive. Unless noted, % is scaled to controls: 0 for no effect and ±100 for the full control effect.

SMILES | HT1080NT lethal | HT1080 IDH1KD tx | IL1B secr inh | ELG1 repair inh | TDP1 cell noCPT | TDP1 cell CPT
CC1CCN(C(=O)C2COc3ccccc3C2)CC1 (configuration not stated) | nt | nt | nt | nt | -3% | 5%
CCc1nc2ccccc2n(CCOCCn2c(=O)c(CC)nc3ccccc32)c1=O | 1% | 10% | -5 | 23µM* | -12% | 0%
O=C(NCCc1ccccc1)c1ccc(CSc2nc3ccncc3n2Cc2ccccc2)cc1 | nt | nt | nt | nt | ? | 4.6µM*
COc1ccccc1-n1cc(CN2CCOc3ccc(CN4C[C@@H](C)O[C@@H](C)C4)cc3C2)cn1 | nt | nt | nt | nt | ? | -11%[9.04 µM]
Cc1ccc(-c2noc(C3CCCN(C(=O)c4ccc(Cl)cc4)C3)n2)o1 (configuration not stated) | -19% | -17% | ? | -13% | 13µM* | ?
CC(=O)c1ccc(-c2ccc(C(=O)N(C)Cc3nc4ccccc4c(=O)[nH]3)o2)cc1 | -6% | -12% | 7 | -26% | 23µM* | ?
COc1ccc(S(=O)(=O)N2CCOC2CNC(=O)C(=O)NCCc2c[nH]c3ccccc23)cc1C (configuration not stated) | -10% | -12% | 0 | 26µM* | 23µM* | 23µM*
COc1c(C)cc(C(=O)C2CCCN(C(=O)CCc3scnc3C)C2)cc1C (configuration not stated) | -15% | ? | -5 | 12µM* | -19% | ?
COc1ccc(-c2nn(-c3ccccc3)cc2C(=O)O)cc1OC | 7% | 8%[9.24 µM] | 24 | 13% | 15% | 0%
COc1ccc(Cl)cc1N(CC(=O)N1CCCCCC1)S(C)(=O)=O | 14% | 12% | 2 | 2% | 13% | 7%
C/C(COc1ccccc1)=N\NC(=O)c1nnn(-c2nonc2N)c1CSc1ccc(C)cc1 | -6% | -17% | -29 | nt | -15% | -8%
Cc1ccc(S(=O)(=O)N2[C@H](CC(=O)c3cccs3)OC[C@@H]2C)cc1 | 9% | 15% | 23 | nt | 23µM* | ?
Cc1ccc(NS(=O)(=O)c2cnc(N)nc2)c(C)c1 | nt | nt | nt | nt | 0% | 4%
Cc1ccc(S(=O)(=O)CCC(=O)Nc2sccc2C#N)cc1 | -3% | -7% | 15 | -4% | 21µM* | ?
CCc1ccccc1NC(=O)Cn1ccn(Cc2ccccc2)c(=O)c1=O | nt | nt | nt | nt | -8% | 2%
O=C(NCc1ccccn1)c1cnn(-c2nccc(-c3cc4ccccc4o3)n2)c1C1CC1 | nt | nt | nt | nt | -29% | 4%[9.04 µM]
C=CCn1c(=NC(=O)c2cccs2)sc2cccc(OC)c21 | -24% | -27% | 23 | -8% | 16µM* | ?
Cc1c(CC(=O)NCc2ccccc2Cl)c(=O)oc2cc(O)ccc12 | nt | nt | nt | nt | -27% | ?
O=C(CSc1nnc(SCc2cccc3ccccc23)s1)Nc1ccc(C(=O)O)cc1 | 16% | ? | 13 | 2% | 21µM* | 18µM*
CN(C)Cc1c(C(=O)N/N=C/c2ccc(OCc3c(F)cccc3Cl)cc2)nnn1-c1nonc1N | -11% | 1% | -2 | ? | 13µM* | ?
Cc1cc(N2CCCCC2)nc2ccc(NC(=O)/C=C/c3ccccc3OC(C)C)cc12 | nt | nt | nt | nt | 10µM* | 7.3µM*
N#CC(c1ccc(Cl)cc1)c1c(Cl)cc(-n2ncc(=O)[nH]c2=O)cc1Cl (configuration not stated) | nt | nt | nt | nt | 0% | 1%
Cc1cc(Nc2ccc(O)cc2)ccc1N | nt | nt | nt | -4% | 3.2µM* | 5µM*
Cc1ccc(C)c(S(=O)(=O)N2CCN(C(=O)CCC(=O)c3cc(C)sc3C)CC2)c1 | 3% | -15% | -54* | ? | 23µM* | ?
CC(NC(=O)Nc1ccc([N+](=O)[O-])cc1)C(c1ccccc1)N1CCOCC1 (configuration not stated) | -25% | 12% | -9 | -14% | ? | -27%
SMILES | HT1080NT lethal | HT1080 IDH1KD tx | IL1B secr inh | ELG1 repair inh | TDP1 cell noCPT | TDP1 cell CPT
CCn1c(CN2CCN(c3ccc(OC)cc3)CC2)nc2cc(S(=O)(=O)N(C)C)ccc21 | -6% | 0% | 42 | ? | ? | 21µM*
O=C(OCC(=O)N1CCN(C(=O)c2ccco2)CC1)c1cccc(F)c1 | 0% | -1% | 14 | ? | 25% | -27%
O=C(c1ccc2c(c1)N(Cc1ccccc1F)C(=O)c1ccccc1S2(=O)=O)N1CCN(c2ccccn2)CC1 | nt | nt | nt | nt | 21µM* | 26µM*
COc1ccc(Br)c2c1-c1nc(NC(=O)c3ccccc3F)sc1C2 | nt | nt | nt | nt | 18µM* | 21µM*
CCCCN(C)C(=O)c1sc(=O)n(Cc2c(C)cccc2C)c1C | 5% | 15% | -18 | nt | ? | ?
CC1=NN(C(=O)c2ccccc2)C(O)(c2ccc(Br)cc2)C1 (configuration not stated) | -23% | ? | 45 | ? | ? | 5.8µM*
COc1ccc(-c2cccc(C3CC=CC4C3C(=O)N(Cc3ccccc3)C4c3cc(C)ccc3F)c2)cc1 (configuration not stated) | nt | nt | nt | 4% | nt | nt
CCCOc1ccc(C2C(=O)N(C3CCCCC3)CC(=O)N2CCCOCC)cc1OC (configuration not stated) | 13% | 4% | 10 | -18% | -24% | ?
COc1cc(/C=C2\CCC(C3CCCC3)C2=O)ccc1OC(C)C (configuration not stated) | -7% | 8% | 47 | ? | ? | ?
Clc1ccc2c(NCc3cccs3)ncnc2c1 | -4% | -8% | 50 | ? | 21µM* | 13µM*
CCCSc1nnc(CNC(=O)C23CC4CC(CC(C4)C2)C3)n1Cc1ccccc1 | -2% | -12% | -10 | -2% | ? | 16µM*
COc1ccc(N2CCN(C(=O)CCNC(=O)c3ccccc3)CC2)cc1 | 12% | 0% | 9 | 3% | -1% | -6%
O=C(CNC(=O)c1ccc(Cl)cc1Cl)OCc1cn2cc(Br)ccc2n1 | -1% | 2% | 29 | ? | -4% | 1%
